According to PubChem BioAssay:
Calls of active or inactive are those of the source.

Columns and labels:
[1] = optical density shifts of acrAB sulA E. coli – strain DRC41, OD650, 48 h, E. coli filamentation inducer project, primary screen (AID 1152); conditions: higher = more signal, called active from +8 up or from −8 down;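 note: E. coli MC1000 strain DRC41 lacking acrAB efflux pump and sulA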
[2] = probe aLefty1 binding on compound microarray – biochemical, small-molecule microarray, 635/667 nm fluorescence, primary screen (AID 1153); conditions: higher = more signal;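 note: score merges spot fluorescence with signal-to-noise ratio from the scanned slide images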
[3] = plasmodial surface anion channel blockers, osmotic lysis – cell-based, P. falciparum Indochina, OD700, 1 h, primary screen (AID 1154); conditions: P. falciparum Indochina infected RBC osmotic lysis, higher = more signal, called active from +8 up or from −8 down
[4] = plasmodial surface anion channel blockers, osmotic lysis – cell-based, P. falciparum Indochina, OD700, 2 h, primary screen (AID 1155);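 note: lysis reports solute entry through the parasite surface anion channel PSAC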; conditions: P. falciparum Indochina infected erythrocytes, higher = more signal, called active from +8 up or from −8 down
[5] = changes in parasitized red cell lysis, either direction – P. falciparum Indochina, OD700, 3 h, PSAC antagonist project, primary screen (AID 1156); conditions: P. falciparum-infected erythrocytes, osmotic lysis, higher = more signal, called active from +8 up or from −8 down
[6] = plasmodial surface anion channel blockers, osmotic lysis – cell-based, P. falciparum Indochina, OD700, 18 h, primary screen (AID 1157); conditions: P. falciparum Indochina infected erythrocytes, osmotic lysis OD700, 18 h; higher = more signal, called active from +8 up or from −8 down
[7] = S6 kinase pathway phospho-S6 level changes – cell-based, A549, cytoblot, luminescence, serum-stimulated, primary screen (AID 1158); conditions: 5 h, higher = more signal;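 note: serum-stimulated A549 lung adenocarcinoma cells; signal is phosphorylated S6 detected by cytoblot immunostaining with HRP secondary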
[8] = molecular target: NADPH oxidase 2 (Homo sapiens) (UniProt P04839); assay: compounds shifting NOX2 Amplex Red fluorescence – cell-based, HEK293-NOX2, PMA-stimulated, NOX inhibitor project, primary screen (AID 1159); conditions: 45 min, higher = more signal, called active from +8 up or from −8 down; note: test concentration not given here
[9] = molecular target: NADPH oxidase 4 (Homo sapiens) (UniProt Q9NPH5); assay: compounds shifting NOX4 Amplex Red fluorescence – cell-based, HEK293-NOX4, tetracycline-induced, NOX inhibitor project, primary screen (AID 1160); conditions: HEK293-NOX4, Amplex Red H2O2 fluorescence, 45 min; higher = more signal, called active from +8 up or from −8 down
[10] = molecular target: NADPH oxidase 5 (Homo sapiens) (UniProt Q96PH1); assay: compounds shifting NOX5 Amplex Red fluorescence – cell-based, HEK293-NOX5, NOX inhibitor project, primary screen (AID 1161); conditions: HEK293-NOX5, ionomycin, 45 min, higher = more signal
[11] = compound effects on lung adenocarcinoma cell viability – A549, calcein-AM fluorescence, 48 h, basal, profiling panel (AID 1162); conditions: higher = more signal; note: test concentration not given here
[12] = compound effects on differentiated 3T3-L1 adipocyte viability – cell-based, 3T3-L1 adipocytes, calcein-AM fluorescence, 48 h, basal, profiling panel (AID 1163); conditions: 3T3-L1 adipocytes viability, higher = more signal; note: test concentration not given here
[13] = compound effects on hepatocellular carcinoma cell viability – HepG2, calcein-AM fluorescence, 48 h, basal, profiling panel (AID 1164); conditions: higher = more signal; note: test concentration not given here
[14] = compound effects on multiple myeloma cell viability – MM1S, calcein-AM fluorescence, 48 h, basal, profiling panel (AID 1165); conditions: higher = more signal; note: test concentration not given here
[15] = calcein-AM signal in unstimulated myeloma cells – cell-based, calcein-AM fluorescence, 48 h, PK04 Diversity Set, profiling panel (AID 1166); conditions: RPMI8226 myeloma viability, higher = more signal;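 note: cells grown under basal conditions without added stimulus; test concentration not given here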
[16] = JC-1 mitochondrial signal, unstimulated HepG2 cells – cell-based, JC-1 fluorescence, 24 h, 100 nL compound, profiling panel (AID 1167); conditions: HepG2 mitochondrial potential, higher = more signal; note: test concentration not given here
[17] = JC-1 mitochondrial signal, unstimulated adipocytes – cell-based, JC-1 fluorescence, 3T3-L1 adipocytes, 24 h, 100 nL compound, profiling panel (AID 1168); conditions: JC-1 mitochondrial fluorescence, higher = more signal, called active from +8 up or from −8 down; note: test concentration not given here
[18] = JC-1 mitochondrial signal, unstimulated myeloma cells – cell-based, JC-1 fluorescence, RPMI8226, 24 h, 100 nL compound, profiling panel (AID 1169); conditions: JC-1 mitochondrial potential fluorescence, higher = more signal; note: test concentration not given here
[19] = JC-1 mitochondrial signal, unstimulated MM1S myeloma – cell-based, JC-1 fluorescence, 24 h, 100 nL compound, profiling panel (AID 1170); conditions: MM1S mitochondrial potential, higher = more signal; note: test concentration not given here
[20] = resazurin metabolic signal in A549 cells – cell-based, resazurin fluorescence, 24 h, PK04 Diversity Set, profiling panel (AID 1171); conditions: A549 viability, higher = more signal, called active from +8 up or from −8 down; note: test concentration not given here

NADPH oxidase 2 (Homo sapiens), sequence (P04839 whole entry, looked up): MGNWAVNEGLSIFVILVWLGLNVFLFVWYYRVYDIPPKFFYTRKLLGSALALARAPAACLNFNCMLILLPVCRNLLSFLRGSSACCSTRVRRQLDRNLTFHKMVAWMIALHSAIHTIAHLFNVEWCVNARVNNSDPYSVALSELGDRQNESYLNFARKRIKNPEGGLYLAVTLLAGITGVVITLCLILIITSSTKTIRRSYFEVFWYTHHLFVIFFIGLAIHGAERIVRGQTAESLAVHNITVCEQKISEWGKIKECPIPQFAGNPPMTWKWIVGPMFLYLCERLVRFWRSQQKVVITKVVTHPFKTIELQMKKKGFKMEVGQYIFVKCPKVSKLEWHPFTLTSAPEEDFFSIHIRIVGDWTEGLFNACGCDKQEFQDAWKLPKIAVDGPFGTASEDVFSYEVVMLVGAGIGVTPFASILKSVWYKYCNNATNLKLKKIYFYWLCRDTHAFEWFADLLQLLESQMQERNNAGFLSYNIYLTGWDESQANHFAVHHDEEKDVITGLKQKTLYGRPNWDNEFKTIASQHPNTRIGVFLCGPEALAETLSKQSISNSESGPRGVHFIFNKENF
NADPH oxidase 4 (Homo sapiens), sequence (Q9NPH5 whole entry, looked up): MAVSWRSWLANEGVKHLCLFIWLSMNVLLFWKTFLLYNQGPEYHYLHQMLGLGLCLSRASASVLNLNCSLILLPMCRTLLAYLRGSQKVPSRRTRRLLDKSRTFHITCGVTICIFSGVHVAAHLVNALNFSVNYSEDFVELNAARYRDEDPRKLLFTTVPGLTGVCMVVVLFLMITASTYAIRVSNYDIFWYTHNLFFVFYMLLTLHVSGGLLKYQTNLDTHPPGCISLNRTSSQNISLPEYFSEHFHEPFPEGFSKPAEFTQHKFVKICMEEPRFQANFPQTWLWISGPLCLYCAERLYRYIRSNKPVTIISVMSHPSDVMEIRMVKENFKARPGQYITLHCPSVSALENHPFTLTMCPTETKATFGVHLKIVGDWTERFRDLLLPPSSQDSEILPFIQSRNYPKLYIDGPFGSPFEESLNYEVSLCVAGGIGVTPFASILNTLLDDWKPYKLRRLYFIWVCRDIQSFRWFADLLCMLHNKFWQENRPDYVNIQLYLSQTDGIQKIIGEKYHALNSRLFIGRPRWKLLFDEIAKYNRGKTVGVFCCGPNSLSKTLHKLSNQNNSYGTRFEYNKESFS
NADPH oxidase 5 (Homo sapiens), sequence (Q96PH1 whole entry, looked up): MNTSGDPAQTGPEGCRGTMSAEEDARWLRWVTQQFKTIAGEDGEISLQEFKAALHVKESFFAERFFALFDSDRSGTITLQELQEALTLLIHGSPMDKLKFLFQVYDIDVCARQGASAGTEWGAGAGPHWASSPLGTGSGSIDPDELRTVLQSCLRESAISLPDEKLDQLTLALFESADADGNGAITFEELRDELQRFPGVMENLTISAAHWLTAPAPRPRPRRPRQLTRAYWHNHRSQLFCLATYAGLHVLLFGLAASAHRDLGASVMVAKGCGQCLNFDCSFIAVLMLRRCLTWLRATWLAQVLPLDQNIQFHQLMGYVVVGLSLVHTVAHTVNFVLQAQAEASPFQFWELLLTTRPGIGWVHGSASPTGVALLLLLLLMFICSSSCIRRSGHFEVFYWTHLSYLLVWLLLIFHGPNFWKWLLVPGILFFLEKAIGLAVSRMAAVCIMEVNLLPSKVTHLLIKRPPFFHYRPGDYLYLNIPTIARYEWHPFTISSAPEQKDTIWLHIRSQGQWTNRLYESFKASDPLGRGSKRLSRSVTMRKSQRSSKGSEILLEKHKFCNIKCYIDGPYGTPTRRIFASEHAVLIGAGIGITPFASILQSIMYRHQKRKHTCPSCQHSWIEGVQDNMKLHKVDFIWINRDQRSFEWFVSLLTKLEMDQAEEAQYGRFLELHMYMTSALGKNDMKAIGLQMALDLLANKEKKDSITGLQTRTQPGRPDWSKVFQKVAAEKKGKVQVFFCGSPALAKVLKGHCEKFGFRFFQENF

Structure (SMILES) | z-score [1] | composite z-score [2] | z-score [3] | z-score [4] | z-score [5] | z-score [6] | z-score [7] | z-score [8] | z-score [9] | z-score [10] | z-score [11] | z-score [12] | z-score [13] | z-score [14] | z-score [15] | z-score [16] | z-score [17] | z-score [18] | z-score [19] | z-score [20]
C=CCC1=C[C@H]2[C@H]([C@@H]3C=C[C@]2(CC=C)C(=O)[C@]32CO2)[C@@]2(CO2)C1=O | 2.45 (inactive) | 0.736 | 0.348 (inactive) | -0.877 (inactive) | 1.16 (inactive) | -1.87 (inactive) | 0.76 | -0.0349 (inactive) | 0.0495 (inactive) | -0.972 | -0.135 | 0.916 | -0.732 | -3.16 | -2.93 | 0.896 | 1.54 (inactive) | -0.201 | -2.08 | -1.33 (inactive)
C#CCCCON=C1C[C@@H](O)[C@@H](O)[C@@H]2[C@@H]3C(=O)N(Cc4ccc5c(c4)OCO5)C(=O)[C@@H]3CC[C@H]12 | 0.324 (inactive) | -0.161 |  |  |  |  | -0.852 | -0.275 (inactive) | 0.911 (inactive) | -0.124 | 0.391 | -0.027 | -0.464 | 0.484 | 0.0196 | -0.537 | -0.0334 (inactive) | -0.427 | -0.778 | 0.495 (inactive)
Cc1ccc(N2C(=O)c3ccccc3[C@](C)(C(=O)NCC(C)C)[C@@H]2c2ccc(CO)cc2)nc1 | -0.262 (inactive) | -0.147 | 1.84 (inactive) | 0.707 (inactive) | 1.26 (inactive) | 0.937 (inactive) | -0.0528 | 0.253 (inactive) | -0.657 (inactive) | -1.63 | -0.535 | -0.672 | -0.712 | -0.359 | 0.256 | -0.481 | -0.74 (inactive) | -0.0498 | -0.634 | 0.606 (inactive)
CCOC(=O)[C@H]1C/C=C/C[C@H](C(=O)OCC)C(=O)O[C@H]2[C@@H](OC)O[C@H](CO)[C@@H](OC(=O)Nc3ccc(Br)cc3)[C@@H]2OC1=O | 2.32 (inactive) | 0.0606 | 5.41 (inactive) | 1.8 (inactive) | -3.28 (inactive) | 0.412 (inactive) | 1.5 | -0.611 (inactive) | -0.759 (inactive) | 1.63 | -4.47 | -0.34 | -5.12 | -3.28 | -4.16 | -3.44 | 2.89 (inactive) | -0.948 | -1.83 | -7.29 (inactive)
CO[C@@H]1COC(=O)[C@H](COCc2ccccc2)NC(=O)CC=C[C@@H](C)[C@H](OC)COC(=O)[C@H](COCc2ccccc2)NC(=O)CC=C[C@H]1C | -0.207 (inactive) | 0.113 | -0.279 (inactive) | -0.562 (inactive) | -0.646 (inactive) | -1.73 (inactive) | 0.37 | 1.15 (inactive) | 0.931 (inactive) | 0.314 | 0.404 | 0.67 | -0.0841 | 0.0234 | 0.711 | 0.849 | 1 (inactive) | 0.525 | 0.178 | 0.296 (inactive)
C=CC[C@]1(C(=O)O)N=C(c2ccc(OCCCO)cc2)O[C@H]1c1ccccc1N=[N+]=[N-] | 1.76 (inactive) | 0.0299 | 32.9 (active) | 29.4 (active) | 3.38 (inactive) | 9.45 (active) | 0.883 | -1.53 (inactive) | 0.823 (inactive) | -0.199 | 0.144 | 0.722 | -0.489 | -2.19 | -0.0144 | 0.0206 | 0.504 (inactive) | -0.837 | -0.783 | 0.909 (inactive)
COCCOC(=O)N1C(=O)[C@@]2(c3cc(C#CCNC(N)=O)ccc31)[C@H](C(=O)N1CCCCCCC1)[C@H]1C(=O)O[C@H](c3ccccc3)[C@H](c3ccccc3)N1[C@@H]2c1ccccc1OCCO | -0.332 (inactive) | 1.28 | 1.17 (inactive) | 1.53 (inactive) | 0.926 (inactive) | 0.927 (inactive) | 0.344 | 1.66 (inactive) | 0.683 (inactive) | 0.357 | 1.01 | -0.177 | 1.04 | 1.38 | 0.767 | -1.3 | 0.315 (inactive) | -0.587 | -1.57 | -0.307 (inactive)
O=C(NCc1ccccc1)[C@@]1(CCS(=O)(=O)c2ccccc2)COC(c2ccc(OCCCO)cc2)=N1 | 2.13 (inactive) | 0.715 | 30.4 (active) | 25.8 (active) | 3.7 (inactive) | 5.53 (inactive) | 2.54 | -2.26 (inactive) | -0.0883 (inactive) | -2.24 | 1.29 | 0.897 | -0.0721 | -2.26 | -0.256 | 1.61 | 1.11 (inactive) | -0.263 | -0.944 | -0.335 (inactive)
CC(C)[Si]1(C(C)C)O[C@@H](c2ccccc2)c2cc(C3CC3)nc(-c3ccc(Oc4ccccc4)cc3)c21 | 2.17 (inactive) | -0.0011 | 0.835 (inactive) | -0.0994 (inactive) | 1.08 (inactive) | -0.812 (inactive) | -0.164 | 1.06 (inactive) | 0.86 (inactive) | 0.456 | -0.654 | 1.31 | 0.0626 | -0.964 | 0.391 | 0.484 | 0.924 (inactive) | 0.38 | 0.484 | 1.6 (inactive)
